Publication PMC7862700, “An all-to-all approach to the identification of sequence-specific readers for epigenetic DNA modifications on cytosine”

Key:
Assay in all cases: DAPPL (digital affinity profiling via proximity ligation, sequencing); 10 mM Tris-HCl pH 7.5, 50 mM NaCl, 1 mM DTT, 4% glycerol, room temperature, 30 min; GST-TFs on glutathione beads, 16-mer random dsDNA library, 0.1% formaldehyde crosslink after washing; high values mean tight binding
[1] = target: T1, FEV (Homo sapiens, UniProt Q99581 1-238); conditions: protein: recombinant; tags: N-terminal GST; dsDNA, one strand shown
T1 sequence: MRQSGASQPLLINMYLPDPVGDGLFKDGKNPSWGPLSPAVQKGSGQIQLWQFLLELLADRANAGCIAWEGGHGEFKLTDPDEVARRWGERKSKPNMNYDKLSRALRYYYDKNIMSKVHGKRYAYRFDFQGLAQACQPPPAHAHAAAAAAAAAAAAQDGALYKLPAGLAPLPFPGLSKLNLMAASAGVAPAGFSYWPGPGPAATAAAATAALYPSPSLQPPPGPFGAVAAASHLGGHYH
How it was run: (§1)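 Sequencing on an Illumina NextSeq500 followed washing, crosslinking with 0.1% formaldehyde, proximity ligation (BsaI/T4 ligase, 1 h, 37 °C) and PCR amplification of pools that had been incubated for 30 min at room temperature with 200 nmole of a random double-stranded 16-mer DNA library in Tris/NaCl/DTT/glycerol buffer. Each pool held DNA-barcoded human transcription factors, expressed in yeast as GST fusions and captured on glutathione beads, plus a tag-only sample. Binding signal is a hexamer's read frequency for a factor divided by its frequency in the tag-only sample.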

[2] = target: ETV5 (Homo sapiens, UniProt P41161 1-510); conditions: protein: recombinant; tags: N-terminal GST; dsDNA, one strand shown
Chain of ETV5 (P41161 whole entry): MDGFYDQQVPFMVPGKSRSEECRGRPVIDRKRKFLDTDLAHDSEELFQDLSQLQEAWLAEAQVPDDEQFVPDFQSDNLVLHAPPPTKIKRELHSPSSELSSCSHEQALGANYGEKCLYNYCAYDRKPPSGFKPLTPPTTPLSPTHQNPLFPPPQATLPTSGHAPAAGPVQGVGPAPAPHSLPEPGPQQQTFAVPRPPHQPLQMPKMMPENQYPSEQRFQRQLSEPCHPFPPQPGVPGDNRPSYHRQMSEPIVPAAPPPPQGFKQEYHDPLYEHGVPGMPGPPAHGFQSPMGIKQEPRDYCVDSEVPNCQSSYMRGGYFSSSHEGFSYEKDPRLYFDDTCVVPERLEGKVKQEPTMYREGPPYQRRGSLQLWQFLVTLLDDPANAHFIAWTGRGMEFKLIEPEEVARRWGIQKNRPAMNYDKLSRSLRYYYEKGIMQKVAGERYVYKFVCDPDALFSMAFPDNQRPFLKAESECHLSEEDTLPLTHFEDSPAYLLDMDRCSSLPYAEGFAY
How it was run: as §1

[3] = target: HSF1 (Homo sapiens, UniProt Q00613 1-529); conditions: protein: recombinant; tags: N-terminal GST; chain copies: 3; dsDNA, one strand shown
Chain of HSF1 (Q00613 whole entry): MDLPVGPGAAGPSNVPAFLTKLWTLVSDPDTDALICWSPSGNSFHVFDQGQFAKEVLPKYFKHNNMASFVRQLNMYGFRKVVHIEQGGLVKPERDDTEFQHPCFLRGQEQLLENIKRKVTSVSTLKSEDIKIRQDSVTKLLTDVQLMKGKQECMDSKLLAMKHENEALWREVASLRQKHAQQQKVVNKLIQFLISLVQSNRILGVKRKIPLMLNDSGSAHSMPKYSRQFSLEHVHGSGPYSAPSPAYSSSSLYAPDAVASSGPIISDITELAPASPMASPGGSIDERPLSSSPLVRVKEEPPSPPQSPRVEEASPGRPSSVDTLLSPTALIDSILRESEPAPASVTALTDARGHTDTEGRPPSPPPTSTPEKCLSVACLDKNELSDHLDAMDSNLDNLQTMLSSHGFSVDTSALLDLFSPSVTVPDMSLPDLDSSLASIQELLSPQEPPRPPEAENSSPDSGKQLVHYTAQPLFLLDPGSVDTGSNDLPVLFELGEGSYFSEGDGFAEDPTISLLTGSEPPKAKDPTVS
How it was run: as §1

[4] = target: T2, SPIC (Homo sapiens, UniProt Q8N5J4 1-248); conditions: protein: recombinant; tags: N-terminal GST; dsDNA, one strand shown
T2 sequence: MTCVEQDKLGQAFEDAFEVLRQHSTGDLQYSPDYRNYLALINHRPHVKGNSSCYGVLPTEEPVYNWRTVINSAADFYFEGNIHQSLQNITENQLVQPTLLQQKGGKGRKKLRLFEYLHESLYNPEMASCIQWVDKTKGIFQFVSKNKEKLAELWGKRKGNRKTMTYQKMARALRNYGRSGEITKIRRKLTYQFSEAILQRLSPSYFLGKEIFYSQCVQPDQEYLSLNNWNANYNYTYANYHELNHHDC
How it was run: as §1

[5] = target: ELF4 (Homo sapiens, UniProt Q99607 1-663); conditions: protein: recombinant; tags: N-terminal GST; dsDNA, one strand shown
Chain of ELF4 (Q99607 whole entry): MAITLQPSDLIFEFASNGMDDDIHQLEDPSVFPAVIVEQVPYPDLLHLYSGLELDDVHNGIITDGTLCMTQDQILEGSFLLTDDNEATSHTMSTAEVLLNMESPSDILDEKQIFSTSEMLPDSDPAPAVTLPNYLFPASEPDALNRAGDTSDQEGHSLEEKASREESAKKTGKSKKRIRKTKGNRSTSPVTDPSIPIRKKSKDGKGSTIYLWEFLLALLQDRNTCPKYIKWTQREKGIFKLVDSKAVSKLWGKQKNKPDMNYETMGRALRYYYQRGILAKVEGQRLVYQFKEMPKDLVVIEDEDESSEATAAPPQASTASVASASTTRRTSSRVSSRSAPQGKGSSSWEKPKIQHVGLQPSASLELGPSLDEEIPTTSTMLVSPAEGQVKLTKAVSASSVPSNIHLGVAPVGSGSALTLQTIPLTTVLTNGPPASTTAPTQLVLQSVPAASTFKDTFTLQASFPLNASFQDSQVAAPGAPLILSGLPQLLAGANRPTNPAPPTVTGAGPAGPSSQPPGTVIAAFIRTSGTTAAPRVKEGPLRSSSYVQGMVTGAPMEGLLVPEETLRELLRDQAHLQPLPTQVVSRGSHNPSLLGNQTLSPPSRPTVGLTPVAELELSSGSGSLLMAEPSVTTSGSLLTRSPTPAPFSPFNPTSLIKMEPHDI
How it was run: as §1

[6] = target: T3, ELK4 (Homo sapiens, UniProt P28324-2 1-405); conditions: protein: recombinant; tags: N-terminal GST; dsDNA, one strand shown
T3 sequence: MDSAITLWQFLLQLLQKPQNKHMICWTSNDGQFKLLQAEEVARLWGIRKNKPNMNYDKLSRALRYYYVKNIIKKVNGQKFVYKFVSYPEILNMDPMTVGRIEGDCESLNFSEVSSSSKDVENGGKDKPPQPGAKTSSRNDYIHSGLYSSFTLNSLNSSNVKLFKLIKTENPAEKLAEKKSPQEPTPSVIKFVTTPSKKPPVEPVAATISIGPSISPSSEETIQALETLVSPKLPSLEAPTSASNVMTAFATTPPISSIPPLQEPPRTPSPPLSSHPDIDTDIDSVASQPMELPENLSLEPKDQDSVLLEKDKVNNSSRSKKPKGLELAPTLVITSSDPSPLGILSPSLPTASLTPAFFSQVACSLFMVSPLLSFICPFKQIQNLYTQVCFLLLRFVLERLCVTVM
How it was run: as §1

[7] = target: T4, ETV2 (Homo sapiens, UniProt O00321 1-342); conditions: protein: recombinant; tags: N-terminal GST; dsDNA, one strand shown
T4 sequence: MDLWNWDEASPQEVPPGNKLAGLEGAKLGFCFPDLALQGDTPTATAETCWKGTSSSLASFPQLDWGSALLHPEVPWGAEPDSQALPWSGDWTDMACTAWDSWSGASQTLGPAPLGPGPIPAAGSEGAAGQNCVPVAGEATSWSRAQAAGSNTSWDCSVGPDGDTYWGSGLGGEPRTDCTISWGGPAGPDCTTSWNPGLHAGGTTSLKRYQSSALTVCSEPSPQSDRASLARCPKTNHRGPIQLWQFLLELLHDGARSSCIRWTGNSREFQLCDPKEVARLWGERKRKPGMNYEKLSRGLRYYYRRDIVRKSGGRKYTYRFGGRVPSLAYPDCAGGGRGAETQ
How it was run: as §1

[8] = target: T5, ELF3 (Homo sapiens, UniProt P78545 1-371); conditions: protein: recombinant; tags: N-terminal GST; dsDNA, one strand shown
T5 sequence: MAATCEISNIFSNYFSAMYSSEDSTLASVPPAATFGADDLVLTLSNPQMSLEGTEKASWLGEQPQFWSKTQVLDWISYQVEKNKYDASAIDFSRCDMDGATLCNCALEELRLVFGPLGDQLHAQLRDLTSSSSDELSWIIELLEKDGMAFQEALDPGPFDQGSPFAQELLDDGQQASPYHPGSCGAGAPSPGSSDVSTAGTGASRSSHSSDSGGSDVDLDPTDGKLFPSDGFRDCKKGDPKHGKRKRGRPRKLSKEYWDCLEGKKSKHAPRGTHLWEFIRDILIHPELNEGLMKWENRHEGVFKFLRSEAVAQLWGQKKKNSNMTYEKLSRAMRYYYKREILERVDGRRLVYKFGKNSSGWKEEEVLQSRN
How it was run: as §1

[9] = target: ETV1 (Homo sapiens, UniProt P50549 1-477); conditions: protein: recombinant; tags: N-terminal GST; dsDNA, one strand shown
Chain of ETV1 (P50549 whole entry): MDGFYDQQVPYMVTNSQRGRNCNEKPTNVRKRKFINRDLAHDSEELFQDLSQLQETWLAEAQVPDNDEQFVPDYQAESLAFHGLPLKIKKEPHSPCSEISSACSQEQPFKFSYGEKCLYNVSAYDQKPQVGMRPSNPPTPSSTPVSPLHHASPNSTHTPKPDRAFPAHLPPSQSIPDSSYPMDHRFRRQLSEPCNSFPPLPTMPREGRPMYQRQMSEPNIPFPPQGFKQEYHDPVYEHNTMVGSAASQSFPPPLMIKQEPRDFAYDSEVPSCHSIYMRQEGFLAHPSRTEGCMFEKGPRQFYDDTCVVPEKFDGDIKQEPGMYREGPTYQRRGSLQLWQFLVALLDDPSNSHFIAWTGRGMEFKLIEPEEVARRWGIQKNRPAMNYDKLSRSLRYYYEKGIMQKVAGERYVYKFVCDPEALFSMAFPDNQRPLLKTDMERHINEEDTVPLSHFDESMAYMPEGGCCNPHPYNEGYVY
How it was run: as §1

[10] = target: T6, ERF (Homo sapiens, UniProt P50548 1-548); conditions: protein: recombinant; tags: N-terminal GST; dsDNA, one strand shown
T6 sequence: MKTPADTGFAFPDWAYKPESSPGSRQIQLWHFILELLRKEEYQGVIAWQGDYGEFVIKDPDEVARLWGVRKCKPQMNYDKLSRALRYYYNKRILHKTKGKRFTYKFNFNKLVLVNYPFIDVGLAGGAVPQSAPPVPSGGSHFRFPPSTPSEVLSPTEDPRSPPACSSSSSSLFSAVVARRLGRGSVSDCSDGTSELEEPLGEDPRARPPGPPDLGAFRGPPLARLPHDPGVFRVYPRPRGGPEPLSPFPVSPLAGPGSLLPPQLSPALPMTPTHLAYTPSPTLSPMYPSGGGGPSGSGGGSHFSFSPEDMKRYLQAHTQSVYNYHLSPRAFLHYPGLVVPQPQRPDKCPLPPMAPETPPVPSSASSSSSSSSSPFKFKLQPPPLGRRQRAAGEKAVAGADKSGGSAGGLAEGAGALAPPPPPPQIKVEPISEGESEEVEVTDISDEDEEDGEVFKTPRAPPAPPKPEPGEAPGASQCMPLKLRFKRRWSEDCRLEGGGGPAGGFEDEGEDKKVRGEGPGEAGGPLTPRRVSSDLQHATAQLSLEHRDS
How it was run: as §1

[11] = target: T7, ETV3L (Homo sapiens, UniProt Q6ZN32 1-361); conditions: protein: recombinant; tags: N-terminal GST; dsDNA, one strand shown
T7 sequence: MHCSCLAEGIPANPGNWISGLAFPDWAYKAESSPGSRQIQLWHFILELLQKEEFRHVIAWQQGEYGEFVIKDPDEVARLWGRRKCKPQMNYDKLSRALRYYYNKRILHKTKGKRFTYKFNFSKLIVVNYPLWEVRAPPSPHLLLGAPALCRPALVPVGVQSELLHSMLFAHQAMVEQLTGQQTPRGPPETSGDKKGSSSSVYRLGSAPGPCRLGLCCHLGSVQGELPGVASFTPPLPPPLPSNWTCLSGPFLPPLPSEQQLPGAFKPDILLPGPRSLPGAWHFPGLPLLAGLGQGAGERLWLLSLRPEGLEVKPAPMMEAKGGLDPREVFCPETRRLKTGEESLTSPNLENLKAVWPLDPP
How it was run: as §1

[12] = target: T8, ETS2 (Homo sapiens, UniProt P15036 1-469); conditions: protein: recombinant; tags: N-terminal GST; dsDNA, one strand shown
T8 sequence: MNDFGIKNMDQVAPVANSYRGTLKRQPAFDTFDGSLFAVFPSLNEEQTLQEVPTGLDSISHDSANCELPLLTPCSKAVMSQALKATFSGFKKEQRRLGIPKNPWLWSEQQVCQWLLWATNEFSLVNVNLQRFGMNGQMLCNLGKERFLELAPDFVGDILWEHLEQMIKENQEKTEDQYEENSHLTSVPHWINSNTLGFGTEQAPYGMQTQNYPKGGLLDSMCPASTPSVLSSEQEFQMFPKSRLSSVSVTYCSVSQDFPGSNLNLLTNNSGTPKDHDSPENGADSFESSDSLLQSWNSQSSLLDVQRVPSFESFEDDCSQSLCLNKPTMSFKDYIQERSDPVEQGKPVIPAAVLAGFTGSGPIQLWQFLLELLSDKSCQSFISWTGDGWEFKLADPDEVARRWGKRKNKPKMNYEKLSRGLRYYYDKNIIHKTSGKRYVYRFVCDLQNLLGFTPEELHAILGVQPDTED
How it was run: as §1

[13] = target: T9, SPDEF (Homo sapiens, UniProt O95238 1-335); conditions: protein: recombinant; tags: N-terminal GST; dsDNA, one strand shown
T9 sequence: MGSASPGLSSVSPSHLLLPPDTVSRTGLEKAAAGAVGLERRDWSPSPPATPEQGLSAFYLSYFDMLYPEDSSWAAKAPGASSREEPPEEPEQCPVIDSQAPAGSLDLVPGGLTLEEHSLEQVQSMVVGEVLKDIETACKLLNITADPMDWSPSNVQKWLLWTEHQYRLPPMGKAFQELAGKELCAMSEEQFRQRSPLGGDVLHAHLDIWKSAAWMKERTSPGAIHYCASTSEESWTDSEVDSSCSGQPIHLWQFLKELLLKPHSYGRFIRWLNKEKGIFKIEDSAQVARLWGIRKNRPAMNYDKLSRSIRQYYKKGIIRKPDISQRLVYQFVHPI
How it was run: as §1

[14] = target: T10, ETV7 (Homo sapiens, UniProt Q9Y603 1-341); conditions: protein: recombinant; tags: N-terminal GST; dsDNA, one strand shown
T10 sequence: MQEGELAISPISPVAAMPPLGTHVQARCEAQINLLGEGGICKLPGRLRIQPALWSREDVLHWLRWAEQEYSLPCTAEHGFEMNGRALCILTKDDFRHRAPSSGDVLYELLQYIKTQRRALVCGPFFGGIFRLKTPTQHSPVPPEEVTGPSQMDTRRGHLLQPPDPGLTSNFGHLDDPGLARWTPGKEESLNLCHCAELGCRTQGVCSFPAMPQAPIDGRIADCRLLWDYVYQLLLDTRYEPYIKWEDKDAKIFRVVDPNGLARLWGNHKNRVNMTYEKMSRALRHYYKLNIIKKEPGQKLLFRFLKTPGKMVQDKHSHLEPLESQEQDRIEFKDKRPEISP
How it was run: as §1

[15] = target: T11, ELF5 (Homo sapiens, UniProt Q9UKW6-2 1-255); conditions: protein: recombinant; tags: N-terminal GST; dsDNA, one strand shown
T11 sequence: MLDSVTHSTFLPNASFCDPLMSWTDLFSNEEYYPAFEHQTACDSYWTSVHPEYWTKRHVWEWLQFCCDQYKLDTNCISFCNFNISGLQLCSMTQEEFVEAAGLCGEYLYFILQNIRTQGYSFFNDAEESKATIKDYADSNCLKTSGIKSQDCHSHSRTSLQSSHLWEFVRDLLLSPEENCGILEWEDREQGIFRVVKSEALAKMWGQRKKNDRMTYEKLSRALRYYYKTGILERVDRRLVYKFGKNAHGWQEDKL
How it was run: as §1

[16] = target: T12, ETV3 (Homo sapiens, UniProt P41162-2 1-143); conditions: protein: recombinant; tags: N-terminal GST; dsDNA, one strand shown
T12 sequence: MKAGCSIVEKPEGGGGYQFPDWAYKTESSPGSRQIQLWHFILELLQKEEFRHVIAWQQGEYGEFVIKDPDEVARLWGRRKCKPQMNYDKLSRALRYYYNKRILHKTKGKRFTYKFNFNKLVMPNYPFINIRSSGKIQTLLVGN
How it was run: as §1

[17] = target: ETV6 (Homo sapiens, UniProt P41212 1-452); conditions: protein: recombinant; tags: N-terminal GST; dsDNA, one strand shown
Chain of ETV6 (P41212 whole entry): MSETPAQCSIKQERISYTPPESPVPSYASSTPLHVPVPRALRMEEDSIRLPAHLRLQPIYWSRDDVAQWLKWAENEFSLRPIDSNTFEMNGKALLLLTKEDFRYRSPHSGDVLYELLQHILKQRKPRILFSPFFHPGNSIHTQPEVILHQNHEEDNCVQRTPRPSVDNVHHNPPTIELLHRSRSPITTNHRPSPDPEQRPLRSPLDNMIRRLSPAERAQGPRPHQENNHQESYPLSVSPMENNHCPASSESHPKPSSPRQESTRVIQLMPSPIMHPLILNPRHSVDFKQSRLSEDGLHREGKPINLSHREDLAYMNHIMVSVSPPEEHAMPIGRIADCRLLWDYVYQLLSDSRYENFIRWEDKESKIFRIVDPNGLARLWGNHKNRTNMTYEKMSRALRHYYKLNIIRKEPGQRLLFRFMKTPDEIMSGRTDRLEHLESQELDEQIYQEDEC
How it was run: as §1

TGCCGC
binding signal [1]: 1.27 fold enrichment (6-mer frequency, TF over GST control) | binding signal [2]: 1.23 fold enrichment (6-mer frequency, TF over GST control) | binding signal [3]: 1.03 fold enrichment (6-mer frequency, TF over GST control) | binding signal [4]: 1.15 fold enrichment (6-mer frequency, TF over GST control) | binding signal [5]: 1.35 fold enrichment (6-mer frequency, TF over GST control) | binding signal [6]: 1.23 fold enrichment (6-mer frequency, TF over GST control) | binding signal [7]: 1.06 fold enrichment (6-mer frequency, TF over GST control) | binding signal [8]: 1.07 fold enrichment (6-mer frequency, TF over GST control) | binding signal [9]: 1.3 fold enrichment (6-mer frequency, TF over GST control) | binding signal [10]: 1.32 fold enrichment (6-mer frequency, TF over GST control) | binding signal [11]: 1.22 fold enrichment (6-mer frequency, TF over GST control) | binding signal [12]: 1.33 fold enrichment (6-mer frequency, TF over GST control) | binding signal [13]: 1.15 fold enrichment (6-mer frequency, TF over GST control) | binding signal [14]: 1.22 fold enrichment (6-mer frequency, TF over GST control) | binding signal [15]: 1.22 fold enrichment (6-mer frequency, TF over GST control) | binding signal [16]: 1.36 fold enrichment (6-mer frequency, TF over GST control) | binding signal [17]: 1.27 fold enrichment (6-mer frequency, TF over GST control)
